PLK1 PBD inh: qHTS for Inhibitors of PLK1-PDB (polo-like kinase 1 - polo-box domain): Primary Screen | Plk1 PBD binding of FITC phosphopeptide, fluorescence polarization | Potency, µM, actives largely listed as inhibitors | hit rate 2.8% among 360,000; further: series mostly up to about 57 µM; nearly all actives have a fitted effect of over 65% in size
Mito fusion act: qHTS Assay for Small Molecule Inhibitors of Mitochondrial Division or Activators of Mitochondrial Fusion | S. cerevisiae fusion-defective mutant growth rescue, CellTiterGlo 48 h | Potency, µM (top dose mostly 46.1 µM), actives largely listed as activators | hit rate 0.23% among 320,000 | AID 485298, 2010; further: nearly all actives have a fitted effect of over 45% in size
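Luminescent cell viability in 1536-well qHTS format served as the measure of rescued growth in ts fusion-mutant S. cerevisiae cultured on non-fermentable YPEG for 48 hours at 37C.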
PKM2 activator: qHTS Assay for Activators of Human Muscle isoform 2 Pyruvate Kinase; purified PKM2, Kinase-Glo ATP luminescence, activation; response scale: 0% is enzyme alone, no compound; Potency, µM (series often up to 57.5 µM), hits mostly activators; Pyruvate kinase PKM (Homo sapiens), P14618; AID 1631, 2009; hit rate 0.34% among 260,000; further: nearly all actives have a fitted effect of over 55% in size
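Purified hPK-M2 (>95% pure) converted ADP (0.1 mM final) to ATP with 0.5 mM PEP in 50 mM imidazole pH7.2, KCl, MgCl2, Tween 20, BSA; 1 h at room temperature. ATP detected by Kinase-Glo luminescence.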
GCN5L2 inh: qHTS Assay for Inhibitors of GCN5L2; Potency, µM (doses to about 58.9 µM), most hits filed as inhibitors; hit rate 0.21% among 390,000; GCN5L2 HAT assay, ThioGlo1 CoA-SH fluorescence; AID 504327, 2011; Histone acetyltransferase KAT2A (Homo sapiens), Q92830
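GCN5L2 (20nM final) in 50mM HEPES, 0.1mM EDTA pH 7.5, 0.01% Tween-20 was preincubated 15 min at room temperature with compound, then given ThioGlo1 (50uM), H3(1-25) peptide (75uM) and acetyl-CoA (70uM); CoA-thiol fluorescence (Ex340/Em540) was read at 0 and 20 min.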
GLS inhibitor: qHTS for Inhibitors of Glutaminase (GLS); GLS enzymatic activity, qHTS titration; Potency, µM (top dose mostly 45.5 µM), usual class: inhibitors; hit rate 0.21% among 410,000; AID 624170, 2012
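Compounds were pin-transferred onto hKGA, after which L-glutamine (1 mM solution) and a detection mix of glutamate oxidase, HRP and Amplex Red were added. Initial and 30 min RT fluorescence reads were collected.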
VDR inh: Inhibitors of the vitamin D receptor (VDR): qHTS; hit rate 0.93% among 400,000; Potency, µM, hits mostly inhibitors; VDR-SRC2-3 peptide fluorescence polarization, 2 h
Target sequence (P11473 whole entry, looked up): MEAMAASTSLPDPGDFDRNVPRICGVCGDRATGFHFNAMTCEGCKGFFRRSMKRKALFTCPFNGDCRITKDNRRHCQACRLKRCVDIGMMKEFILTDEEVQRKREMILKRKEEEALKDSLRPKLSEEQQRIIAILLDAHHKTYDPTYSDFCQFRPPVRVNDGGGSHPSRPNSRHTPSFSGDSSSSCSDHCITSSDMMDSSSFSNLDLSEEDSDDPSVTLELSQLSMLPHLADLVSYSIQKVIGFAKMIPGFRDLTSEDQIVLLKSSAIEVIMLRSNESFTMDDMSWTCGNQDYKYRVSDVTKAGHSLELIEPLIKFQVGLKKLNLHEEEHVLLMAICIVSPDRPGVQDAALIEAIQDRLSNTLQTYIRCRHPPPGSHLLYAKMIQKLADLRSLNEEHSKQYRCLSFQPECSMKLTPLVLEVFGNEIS
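Inhibition of the VDR/SRC2-3 peptide interaction is quantified by fluorescence polarization. Compounds (23 nl, pintool) incubate with the reagents for 2 hours at ambient room temperature.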
Hits are given with their value; 0 = inactive; ? = inconclusive; - = not tested or not shown. A selection: hits, their analogues and other compounds. The true share with any hit is near 3.4%. The call rests on the fitted dose curve; in most records, active means well fitted curve in the direction sought with a large enough effect; inconclusive means small, poorly fitted or top-dose-only effect, or another doubt; inactive means no such curve, though single readings can be large; an effect the other way counts as inactive or inconclusive.

SMILES | PLK1 PBD inh | Mito fusion act | PKM2 activator | GCN5L2 inh | GLS inhibitor | VDR inh
O=C(CSc1ccc([N+](=O)[O-])cc1)NNC(=O)c1ccccc1F | 9.5µM | 0 | 0 | 0 | 0 | 0
O=C(O)c1cc2n(n1)C(C(F)(F)F)CC(C1CC1)N2 (stereo not given) | 24µM | 0 | 0 | 0 | 0 | ?
Cc1cc(SCC(=O)c2cccc([N+](=O)[O-])c2)nc(=O)[nH]1 | 21.2µM | 0 | - | 0 | 0 | ?
CCNc1ccccc(C(=O)/C=C/c2ccc3c(c2)OCO3)c1=O | 24µM | 0 | 0 | 0 | 0 | ?
Cc1ccc(-c2nnc(OCc3cccnc3)c3ccccc23)cc1 | 0 | ? | 0 | 0 | 0 | 0
CCc1ccccc1NC(=O)c1nn(-c2ccc(C)cc2)c(=O)c2c1c1ccccc1n2C | - | - | - | 0 | 0 | 0
CC(Sc1nc(C(F)(F)F)nc2ccccc12)C(=O)NC1CCCC1 (stereo not given) | 0 | 0 | - | 0 | 0 | 0
O=C(Nc1cnc2ccccc2c1)N1CCOCC1 | 26.7µM | 0 | 0 | 0 | 0 | 0
O=C(O)CCN1C(=O)C2C3CC(C2C1=O)C1C(c2ccccc2)c2sc(=O)n(-c4ccccc4)c2SC31 (stereo not given) | 42µM | 0 | 0 | 0 | 0 | ?
CC(C)C(NC(=O)C1CC(=O)N(Cc2ccccc2)C1)c1nc2ccccc2[nH]1 (stereo not given) | 0 | - | - | 0 | ? | 0
Cc1cccc(NC(=O)N(C)Cc2cccs2)c1 | 0 | 0 | 0 | 32µM | 0 | 0
COc1ccccc1NC(=O)CCNS(=O)(=O)c1ccc2[nH]c(=O)oc2c1 | 29.9µM | 0 | - | 0 | 0 | ?
CC(C)(C)C(c1nc2ccccc2[nH]1)n1c(-c2ccsc2)nc2ccccc21 (stereo not given) | 0 | - | - | - | - | -
COc1cc(C(=O)Sc2ccc(C)cc2)cc(OC)c1OC | 0 | 0 | 0 | 0 | 0 | 0
CC(=O)N1[C@H](Cc2ccccc2)C=C[C@]1(C)C(=O)NCc1ccccn1 | 0 | 0 | 0 | 0 | 0 | 0
O=C(Cn1c2ccccc2c(=O)c2ccccc21)Nc1cccc(F)c1 | 11µM | 0 | 0 | 0 | 0 | ?
O=C1C=C(C#Cc2ccccc2)C[C@@H](c2ccc(F)cc2)C1 | 0 | - | - | - | 0 | -
CCc1ccc(CN(Cc2ccco2)C(=O)c2cc(-c3ccc(C)c(F)c3)on2)cc1 | - | - | - | 0 | 0 | 0
Nc1ncnc2nc(-c3ccc(N4CCOCC4)nc3)cc(-c3cccc(Br)c3)c12 | - | ? | 0 | ? | - | 0
O=C1C=CC(=Nc2ccc(F)cc2)O1 | ? | - | - | - | 0 | 79.4µM
CSC1=NC(C)(C)C=C(/C=C/c2ccc(Cl)cc2)N1 | ? | 0 | 0 | 0 | 0 | 32µM
Cc1cc(C)c(S(=O)(=O)N(C)CC(=O)N2CCCC2)c(C)c1 | 0 | - | - | - | 0 | -
CCc1ccc(NC(=O)[C@H](NC(=O)[C@@H]2Cc3ccccc3CN2)c2ccccc2)cc1 | 29.9µM | 0 | - | 0 | 0 | 0
N#CCCN1CCN(C(=S)c2ccc(-c3ccc(Cl)c(Cl)c3)o2)CC1 | 11µM | 0 | ? | 0 | 0 | 0
COc1ccccc1CNc1nc(-c2ccco2)nn1S(=O)(=O)c1ccc(C)cc1 | - | - | - | 0 | 0 | 0
CCc1ccc(NC(=O)Cn2ncc3c4ccccc4n(C)c3c2=O)cc1 | 24µM | 0 | 0 | 0 | 0 | ?
CCOc1ccc2[nH]c3nc(SCC(=O)NCC4CCCO4)nnc3c2c1 (stereo not given) | 0 | 0 | - | 0 | 0 | 0
O=C1OCC2=C1C(c1ccc(F)cc1)CC(=O)N2c1ccccc1 (stereo not given) | - | 0 | 0 | 0 | - | -
CCOc1ccc(C(=O)/C=C/c2ccc(OC)c(OC)c2)cc1 | 0 | 0 | 0 | 0 | 0 | 0

Screening data from PubChem BioAssay.
